Screening data: PubChem, several laboratories
PP1 counter = counter-screen for PP5 inhibitors: inhibitors of human PP1-alpha; P62136; purified PP1alpha, OMFP fluorescence; hit rate 0.9% among 320,000; inhibition, % at 6.7 µM;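 active = inhibition above the mean inhibition of all tested compounds plus 3 SD, computed separately for each screening campaign, cut at about 15% in these data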
Cardio protect = myocardial damage modulation in H9c2 cells. H9c2 cardiomyocytes, H2O2 injury protection, ATPLite, 2 h. protection from H2O2 cell death, % at 20 µM. hit rate 0.63% among 360,000. AID 588492;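 active = compounds giving at least 50% protection of heart cells from peroxide-induced death in the single-dose screen, raw or plate-pattern-corrected value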;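 also: 0% = DMSO wells with peroxide and 100% = DMSO wells without peroxide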
PP5 primary = inhibitors of human protein phosphatase 5 (PP5). P53041. purified PP5c, OMFP substrate fluorescence. inhibition, % at 6.7 µM. hit rate 0.18% among 320,000. AID 1987;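 active = inhibition above the campaign's mean inhibition across all tested compounds plus 3 SD, cut at about 9.5% in these data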;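 also: 0% = DMSO only and 100% = 100 µM cantharidin control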
Target sequence (P53041 whole entry, looked up): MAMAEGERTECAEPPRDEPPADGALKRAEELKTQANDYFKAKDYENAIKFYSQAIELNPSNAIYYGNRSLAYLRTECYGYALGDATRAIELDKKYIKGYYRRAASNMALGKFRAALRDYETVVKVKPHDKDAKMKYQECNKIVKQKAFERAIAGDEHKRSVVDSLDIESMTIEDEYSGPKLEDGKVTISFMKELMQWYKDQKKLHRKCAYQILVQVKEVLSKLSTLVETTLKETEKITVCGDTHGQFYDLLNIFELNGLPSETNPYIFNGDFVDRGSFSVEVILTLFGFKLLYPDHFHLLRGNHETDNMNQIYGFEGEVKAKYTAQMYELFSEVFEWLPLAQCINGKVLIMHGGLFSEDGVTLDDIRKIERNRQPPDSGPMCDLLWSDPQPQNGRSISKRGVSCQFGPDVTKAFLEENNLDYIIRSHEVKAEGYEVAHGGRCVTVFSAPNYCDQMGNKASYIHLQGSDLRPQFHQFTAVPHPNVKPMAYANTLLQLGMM
ATG4B inhibitor = inhibitors of human ATG4B cysteine protease. Q9Y4P1. ATG4B cleavage of LC3-PLA2, NBD-HPC fluorescence, 1 h. inhibition, % at 8.33 µM. hit rate 0.51% among 340,000. AID 504462; in the data active = inhibition above about 40%
The depositor's hits bear a star; ! = repeats disagree. Most compounds without a hit are left out; they make up all but 1.9% or so of the library.

What do the screens show for `C=CCN(c1ccccc1)S(=O)(=O)c1cccc(C(=O)N2CC(C)CC(C)C2)c1` (centres undefined)?
PP1 counter: -3; Cardio protect: -7; PP5 primary: 0; ATG4B inhibitor: 4

Results for O=C(CN1CCOCC1)N/N=C/c1ccco1 ?
PP1 counter: 0; Cardio protect: -2; PP5 primary: 3; ATG4B inhibitor: -4

How did CC(=NCCCn1ccnc1)c1c(-c2ccccc2)[nH]n(-c2nc3ccccc3s2)c1=O do in these assays?
PP1 counter: 17*; Cardio protect: 59*; PP5 primary: 4; ATG4B inhibitor: -36

How did CC(=O)c1sc2c(c1OC(=O)c1ccc(Cl)cc1)c(=O)n(-c1ccccc1)c(=S)n2-c1ccccc1 do in these assays?
Cardio protect: -2; ATG4B inhibitor: 0

How did COc1cccc(N2CCN(c3ccc4nnc(CCC(=O)Nc5ccccn5)n4n3)CC2)c1 do in these assays?
PP1 counter: -5; Cardio protect: 31; PP5 primary: 3; ATG4B inhibitor: -8

Results for CC(C)c1ccc(S(=O)(=O)N2CCN(CC(=O)c3ccc(O)c(O)c3)CC2)cc1 ?
PP1 counter: 2; Cardio protect: 56*; PP5 primary: 3

How did O=C(Cn1nc(C(=O)O)c2ccccc2c1=O)c1c[nH]c2ccccc12 do in these assays?
PP1 counter: 2; Cardio protect: 57*; PP5 primary: 1; ATG4B inhibitor: -2

How did Cc1ccc(N2C(=O)CC(c3c[nH]c4ccccc34)C2=O)cc1 (centres undefined) do in these assays?
PP1 counter: 1; Cardio protect: 0; PP5 primary: 3; ATG4B inhibitor: -8

What do the screens show for `Cc1ccc(NC(=O)NC(=O)COc2ccccc2C(N)=O)c(C)c1`?
PP1 counter: 3; Cardio protect: -2; PP5 primary: 0; ATG4B inhibitor: -7

Results for CCOc1ccc(NCc2cccn2-c2nnc(N3CCC(C(=O)NCCCN4CC(C)CC(C)C4)CC3)s2)cc1 (centres undefined) ?
PP1 counter: 2; Cardio protect: -2; PP5 primary: 0; ATG4B inhibitor: 9

How did COc1ccccc1N(C)S(=O)(=O)c1ccc(C(=O)N2CCCC(C(F)(F)F)C2)cc1 (centres undefined) do in these assays?
PP1 counter: -2; Cardio protect: -5; PP5 primary: 1; ATG4B inhibitor: -3

Results for Cc1ccc(S(=O)(=O)N2CCCC2C(=O)NCc2ccncc2)cc1 (centres undefined) ?
PP1 counter: -6; Cardio protect: -7; PP5 primary: 1; ATG4B inhibitor: 3

How did CC(=O)N1CCSc2ccc(S(=O)(=O)Nc3cccc(C)c3)cc21 do in these assays?
PP1 counter: -2; Cardio protect: -8; PP5 primary: 2; ATG4B inhibitor: -11

Results for Clc1nc2sccn2c1/C=N/n1cnc2ccccc21 ?
PP1 counter: -4; Cardio protect: 66*; PP5 primary: 1; ATG4B inhibitor: -14

How did COc1cc(OC)c2cc(C(=O)N/N=C/c3ccccc3O)[nH]c2c1 do in these assays?
PP1 counter: 7; Cardio protect: 57*; PP5 primary: 2; ATG4B inhibitor: 4

How did CCOC(=O)[C@H]1[C@H]2COc3ccc(Br)cc3[C@@H]2N2C(=O)c3cc(F)c(F)cc3NC(=O)[C@@]12C do in these assays?
PP1 counter: 6; Cardio protect: 32; PP5 primary: 3; ATG4B inhibitor: -10

What do the screens show for `Cc1ccc(OCC(=O)N2CCOCC2)cc1C`?
PP1 counter: -1; Cardio protect: -2; PP5 primary: 5; ATG4B inhibitor: 3

How did Nc1c(C(=O)N/N=C/c2cccnc2)oc2nc(-c3ccccc3)cc(-c3ccco3)c12 do in these assays?
PP1 counter: -1; Cardio protect: 68*; PP5 primary: -3; ATG4B inhibitor: -7

What do the screens show for `CC(=O)c1cccc(-c2cnc3c(NC=O)cc(-c4ccccc4F)cn23)c1`?
Cardio protect: 59*

Results for Cc1ccc(CS(=O)Cc2ccc(C(=O)NCc3cccs3)o2)cc1 (centres undefined) ?
PP1 counter: -3; Cardio protect: -4; PP5 primary: 1; ATG4B inhibitor: -5

How did COc1ccc(/C=N/Nc2cc(N3CCOCC3)ncn2)c(OC)c1 do in these assays?
PP1 counter: -1; Cardio protect: -1; PP5 primary: 1; ATG4B inhibitor: -4

What do the screens show for `CCOCCn1ccc2c(OCC(=O)Nc3ccc(OC)cc3OC)cccc2c1=O`?
PP1 counter: -3; Cardio protect: 12; PP5 primary: 1; ATG4B inhibitor: -8

Results for COc1ccc(-c2cc(=O)oc3cc(OC(=O)C4CCCCC4)ccc23)cc1 ?
PP1 counter: -1; Cardio protect: 52*; PP5 primary: 2; ATG4B inhibitor: 5

Results for CCOC(=O)C1=C(C)NC(C)=C(C(=O)OCC)C1C(=O)OCC(=O)NC(C)C ?
PP1 counter: 10; Cardio protect: 57*!; PP5 primary: -1; ATG4B inhibitor: 2

Results for CCCNC(=O)Cn1c(=O)/c(=C\c2ccc(-c3cccc([N+](=O)[O-])c3)o2)s/c1=C\C(=O)C(C)(C)C ?
PP1 counter: 16*; Cardio protect: 48; PP5 primary: 2; ATG4B inhibitor: -2

What do the screens show for `CCC(=O)Nc1cc(C(=O)O)ccc1Sc1ccccc1`?
PP1 counter: 17*; Cardio protect: 2; PP5 primary: -2; ATG4B inhibitor: -5

Results for COc1ccc2c(c1)C(c1cccs1)=NNC(c1ccncc1)=N2 ?
PP1 counter: -1; Cardio protect: -4; PP5 primary: 1; ATG4B inhibitor: -15

How did Cc1cc(CNCCN(C)C)c(C)n1-c1cc(S(=O)(=O)N2CCOCC2)ccc1N1CCCC1 do in these assays?
Cardio protect: 4; ATG4B inhibitor: -11

What do the screens show for `Clc1cccc(/C=N/Nc2nnc(Cl)c3ccccc23)c1`?
PP1 counter: -2; Cardio protect: -5; PP5 primary: 1; ATG4B inhibitor: 2

What do the screens show for `CC(=O)Oc1ccc(C(=O)OCC(=O)c2c(N)n(C)c(=O)n(C)c2=O)cc1OC(C)=O`?
PP1 counter: -4; Cardio protect: 65*; PP5 primary: 0; ATG4B inhibitor: -1

How did Cc1ccc(-c2nn(-c3ccccc3)cc2C2CC(c3ccccc3)=NN2C(=O)CCC(=O)O)cc1 (centres undefined) do in these assays?
PP1 counter: 17*; Cardio protect: -6; PP5 primary: 5; ATG4B inhibitor: -1

What do the screens show for `Cn1c(=O)c2c(nc(CN3CCN(C(=O)c4ccco4)CC3)n2CCCc2ccccc2)n(C)c1=O`?
PP1 counter: 0; Cardio protect: 52*; PP5 primary: 2; ATG4B inhibitor: -7

How did COc1cccc(C(=O)Nc2cc(C)c3c(=O)oc4ccccc4c3n2)c1 do in these assays?
PP1 counter: -2; Cardio protect: 90*; PP5 primary: -1; ATG4B inhibitor: -4

What do the screens show for `Cc1ccc(-c2nnc3ccc(SCC(=O)N4CCCc5ccccc54)nn23)cc1`?
PP1 counter: 1; Cardio protect: 105*; PP5 primary: 1; ATG4B inhibitor: -15

Results for CC1CCCC(C)N1C(=O)COC(=O)c1n[nH]c(=O)c2ccccc12 (centres undefined) ?
PP1 counter: -6; Cardio protect: 54*; PP5 primary: -1; ATG4B inhibitor: -5

How did COc1ccc(NC(=O)N(CCCN(C)C)Cc2cc3cc(OC)ccc3[nH]c2=O)cc1 do in these assays?
PP1 counter: -2; Cardio protect: 51*; PP5 primary: 0; ATG4B inhibitor: -5

What do the screens show for `CCN(Cc1ccccc1)S(=O)(=O)c1ccc(C(=O)N(CCCN(C)C)c2nc3cc(C)cc(C)c3s2)cc1`?
PP1 counter: 16*; Cardio protect: -21; PP5 primary: 4; ATG4B inhibitor: 23

What do the screens show for `CCn1c(=N)n(CC(=O)c2ccc(Cl)c(Cl)c2)c2ccccc21`?
PP1 counter: -1; Cardio protect: -6; PP5 primary: 3; ATG4B inhibitor: 2
